Inconclusive results are not listed. The source made the active and inactive calls. Unless noted, the call rests on the fitted dose curve; in most records, active means well fitted curve in the direction sought with a large enough effect; inconclusive means small, poorly fitted or top-dose-only effect, or another doubt; inactive means no such curve, though single readings can be large; an effect the other way counts as inactive or inconclusive.
Key:
[1] = qHTS to identify inhibitors of the type 1 interferon - major histocompatibility complex class I in skeletal muscle: primary screen against the NCATS Mechanism Interrogation Plate v5.0 (MIPE) Libary (AID 1347411); further: nearly all actives have a fitted effect of over 65% in size; further: potency means the concentration at half of the fitted maximal effect
Outline: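 Immortalized human myoblasts (C25cl48) with HiBit knocked into endogenous HLA-B*08:01 were stimulated with 4 ng/ml IFN-beta and given compounds in 11-point 1:3 titration from 46 uM. After 24 h at 37 C, lytic HiBiT luminescence was read.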

[2] = biological target: Glutathione peroxidase 1 (Homo sapiens) (UniProt P07203); experiment: Primary qHTS Assay for Inhibitors of Recombinant Selenoprotein Glutathione Peroxidase 1 (GPX1) (AID 1845191); further: nearly all actives have a fitted effect of over 65% in size
Outline: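 GR-coupled assay: compounds preincubated 30 min at room temperature with GPX1, then reaction started with CHP; final 10 nM GPX1, 1 mM GSH, 0.5 mM CHP, 0.5 mM NADPH, 100 nM GR, 0.01% BSA, pH 7.5 Tris buffer. NADPH fluorescence (340/450 nm) read at 0 and 15 min.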

[3] = biological target: Phospholipid hydroperoxide glutathione peroxidase GPX4 (Homo sapiens) (UniProt P36969); experiment: Primary qHTS Assay for Inhibitors of Recombinant Selenoprotein Glutathione Peroxidase 4 (GPX4) (AID 1845192); details: outcome: dose series up to 50 µM unless noted; further: nearly all actives have a fitted effect of over 65% in size
Outline: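 GR-coupled assay: recombinant GPX4 preincubated 30 min with compound at room temperature; final 200 nM GPX4, 1 mM GSH, 0.5 mM cumene hydroperoxide, 0.5 mM NADPH, 100 nM GR, 0.01% BSA, pH 7.5 Tris. NADPH fluorescence (340/450 nm) read at 0 and 15 min.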

[4] = qHTS drug screen for cell cycle checkpoint inhibitors in PARPi-resistant BRCA-mutant ovarian cancer cell lines. (AID 1963452; calls by dose curve); details: PEO1/OlaR viability, CellTiter-Glo luminescence, 96 h; for Z-AUC: stronger effect = lower value
Outline: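 PEO1, PEO4 and PEO1/OlaR ovarian cancer cells, 600 per well, exposed 96 h at 37C to a dilution series. Viability read by CellTiter-Glo luminescence, normalized to DMSO and empty wells; activity summarized as Z-AUC.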

[5] = Primary qHTS for inhibitors of nuclear receptor binding SET domain protein 2 (NSD2) in an RCH-ACV wild type WT cells (2C) (AID 1645877); further: nearly all actives have a fitted effect of over 70% in size; further: potency means the concentration at half of the fitted maximal effect
[6] = NCATS anti-infectives library activity on HEK293 viability as a counter-qHTS vs the C. elegans viability qHTS (AID 1745854);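 further: HEK293 cells exposed to compounds for 24 hr before the viability read; on the % scale 0 is the no-effect control and ±100 the full control effect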
Outline: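 HEK293 cells (1,500/well) exposed 24 hr at 37C to 1:5 titrations, up to 41.7 uM final; counter-screen to a C. elegans viability qHTS. Viability by CellTiter-Glo luminescence after 10 min at room temperature; digitonin as control.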

[7] = measured here: PEO1 parental Z-AUC

Chain of Phospholipid hydroperoxide glutathione peroxidase GPX4 (Homo sapiens) (P36969 whole entry, looked up): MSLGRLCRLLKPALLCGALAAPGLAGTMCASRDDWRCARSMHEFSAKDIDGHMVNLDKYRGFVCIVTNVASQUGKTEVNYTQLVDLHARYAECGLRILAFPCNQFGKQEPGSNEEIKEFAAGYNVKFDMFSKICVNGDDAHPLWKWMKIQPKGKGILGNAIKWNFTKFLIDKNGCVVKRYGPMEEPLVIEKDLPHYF
Chain of Glutathione peroxidase 1 (Homo sapiens) (P07203 whole entry, looked up): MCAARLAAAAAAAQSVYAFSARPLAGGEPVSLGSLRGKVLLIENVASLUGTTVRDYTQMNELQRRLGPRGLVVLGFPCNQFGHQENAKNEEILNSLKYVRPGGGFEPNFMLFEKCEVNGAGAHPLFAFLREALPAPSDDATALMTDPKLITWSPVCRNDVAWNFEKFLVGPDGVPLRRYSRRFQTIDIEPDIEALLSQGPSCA

| Compound | Potency [1] | Potency [2] | Potency [3] | Z-AUC [4] | Z-AUC [4, 7] | Z-AUC ([4]; measured here: PEO4 Z-AUC) | Potency [5] | outcome [1] | outcome [3] | outcome [4] | Potency [6] |
| --- | --- | --- | --- | --- | --- | --- | --- | --- | --- | --- | --- |
| CN[C@@H](C)C(=O)N[C@H](C(=O)N1CCC[C@H]1C(=O)Nc1snnc1-c1ccccc1)C1CCCCC1 | inactive | inactive | inactive | 1.43 (inactive) | 0.271 | -0.618 |  |  |  |  |  |
| CCCN(CCC)C(=O)C1=Cc2ccc(-c3ccc(C(=O)N4CCCC4)cc3)cc2N=C(N)C1 | inactive | inactive |  | 0.263 (inactive) | -0.15 | -0.0193 | 18.6 µM (active) |  |  |  |  |
| CCOc1ccc(-n2c([C@@H](C)N(Cc3cccnc3)C(=O)Cc3ccc(F)c(C(F)(F)F)c3)nc3ncccc3c2=O)cc1 | inactive | inactive |  | 1.64 (inactive) | 1.42 | 1.34 | 18.6 µM (active) |  |  |  |  |
| O=C(Nc1cnccc1Cl)N1CCN(Cc2ccc3c(c2)OC(F)(F)O3)CC1 | inactive | inactive | inactive | 0.437 (inactive) | 0.137 | 0.79 |  |  |  |  |  |
| OCCOc1ccc(/C(=C(/CCCl)c2ccccc2)c2ccccc2)cc1 | inactive | inactive | inactive | -0.111 (inactive) | 0.225 | 0.557 |  |  |  |  |  |
| CC(C)(CO)n1cc(C(=O)c2cncc(NC(=O)Cc3ccc(Cl)cn3)c2)c2cnc(N)nc21 | inactive | inactive | inactive | -0.173 (inactive) | 0.879 | 0.771 | inactive |  |  |  |  |
| CC(=O)N[C@H]1CSSC[C@@H](C(N)=O)NC(=O)[C@H](C(C)C)NC(=O)[C@H](C)NC(=O)[C@H](Cc2cnc[nH]2)NC1=O | inactive | inactive | inactive | -0.0315 (inactive) | -0.625 | -0.422 | inactive |  |  |  |  |
| Nc1cc(COc2c(Cl)cc(C[C@H](N)C(=O)O)cc2Cl)c2oc(-c3ccccc3)nc2c1 | inactive | inactive | inactive | -1.13 (inactive) | -0.255 | -0.878 |  |  |  |  |  |
| Ac-PHSCN-NH2 | inactive | inactive | inactive | -0.465 (inactive) | 0.449 | 0.654 | 23.5 µM (active) |  |  |  |  |
| CC1(C)SCCN(S(=O)(=O)c2ccc(OCC#CCO)cc2)[C@H]1C(=O)NO | inactive | inactive | inactive | 0.823 (inactive) | 0.238 | 0.33 |  |  |  |  |  |
| Nc1ncc(C(=O)NC2CN(C(=O)C3CC3)C2)c2ccc(-c3cccc(F)c3)nc12 | inactive | inactive | inactive | 1.21 (inactive) | 0.799 | 0.359 |  |  |  |  |  |
| C[C@@H](O)[C@@H](C)Oc1nc(Nc2ccc(S(=N)(=O)C3CC3)cc2)ncc1C(F)(F)F (stereo not given in full) | 20.8 µM (active) | inactive | inactive | -1.04 (inactive) | -0.0707 | -0.563 |  |  |  |  |  |
| CC(=O)N1CCC(Nc2cc(C(=O)NC[C@H](O)CN3CCc4ccccc4C3)ncn2)CC1 | inactive | inactive | inactive | 0.665 (inactive) | 0.224 | 0.188 |  |  |  |  |  |
| CN(C)C(N)=NC(=N)N |  | inactive |  |  |  |  |  | inactive | inactive [setting not given] | inactive |  |
| COC(=O)C1=C(C)NC(c2ncc(F)cc2F)=N[C@@H]1c1ccc(F)cc1Cl | 16.5 µM (active) |  | inactive | 1.3 (inactive) | 1.02 | 0.861 | 18.6 µM (active) |  |  |  |  |
| O=C(Cc1ccccc1)Nc1nnc(CCSCCc2nnc(NC(=O)Cc3ccccc3)s2)s1 | inactive | inactive | inactive | 1.43 (inactive) | 1.23 | 1.41 |  |  |  |  | inactive |
| C=CC(=O)N1C[C@H](Nc2ncnc3[nH]ccc23)CC[C@@H]1C | inactive | inactive | inactive | -0.649 (inactive) | -0.501 | -0.666 | inactive |  |  |  |  |

From PubChem BioAssay (NCATS)
